ELG1 genotoxic: induces genotoxicity in HEK293T cells with luciferase-tagged ELG1; 330,000 tested, 1.3% active; Potency, µM (top dose mostly 46 µM), inactives show at the top dose activity change, positive = activation, usual class: activators; HEK293T ELG1-luciferase reporter, luminescence, 16 h; note: % of control where 0% means no effect; nearly all actives have a fitted effect of over 60% in size
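HEK293T cells expressing luciferase-tagged ELG1 were exposed to compound or DMSO vehicle for 16 hr at 37 °C and 5% CO2. Luciferase activity was then measured with ONE-Glo after 30 min at room temperature.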
ELG1 repair inh: ELG1-dependent DNA repair inhibition; HEK293T ELG1-luciferase reporter, luminescence, 16 h; DNA damage induced by 5-fluorouridine; Potency, µM (series often up to 46.1 µM), for the others: at the highest dose activity change, negative = inhibition, hits mostly inhibitors; AID 504467; 330,000 tested, 2.3% active; note: % is set by controls: 0 for no effect and ±100 for the full control effect; nearly all actives have a fitted effect of over 55% in size
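In this reporter screen, reduction of luminescence relative to DMSO vehicle indicated activity. Compounds and 5-fluorouridine were added together to 2,000 cells per well, incubated for 16 hr at 37 °C, then developed with ONE-Glo.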
SMN2 splice up: increases expression of the SMN2 splice variant | HEK293 SMN2-luciferase splicing reporter, luminescence, 30-36 h | Potency, µM (series often up to 46.1 µM), without a hit: top-dose activity change, positive = activation, actives largely listed as activators | 210,000 tested, 2.8% active | AID 1458; note: % of control where 0% means no effect; nearly all actives have a fitted effect of over 55% in size
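HEK293 cells carry an SMN2 […]–luciferase reporter in which exon 7 inclusion puts luciferase in frame. Cells were plated 10-12 h before compound addition, then incubated 30-36 h at 37C. ONE-Glo luminescence was read; sodium butyrate at 4.5 mM final served as control.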
NPC1 promoter act: activators of NPC1 promoter; Huh7 NPC1 promoter luciferase reporter, 24 h; Potency, µM (top dose mostly 9.22 µM), without a hit: at the top dose activation, most hits filed as activators; 320,000 tested, 2.4% active; AID 485313; note: % of control where 0% means no effect; nearly all actives have a fitted effect of over 60% in size
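Readout is luciferase luminescence, reflecting NPC1 promoter activation in stably transfected Huh7 cells after 24 h compound exposure at 37 °C in reduced-serum medium with 10% FBS.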
Rab9 promoter act: activates the Rab9 promoter; 320,000 tested, 2.8% active; AID 485297; Potency, µM (top dose mostly 9.22 µM), for the others: at the top dose activation, negative = inhibition, hits mostly activators; Huh7 Rab9 promoter-luciferase reporter, luminescence, 24 h; note: % of control where 0% means no effect; nearly all actives have a fitted effect of over 60% in size
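Stable Rab9-luc Huh7, 1500 cells/well, 2 h settle; cmpd in DMSO, 24 h, 37 °C/5% CO2; luciferase reagent 10 min RT; luminescence.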
FLuc modulator: inhibits or activates purified firefly luciferase, miR-21 counter-screen | P08659 | Potency, µM (titrated, usually from 57.5 µM), for inactives: at the highest dose activity change, negative = inhibition, usual class: inhibitors | 360,000 tested, 6.9% active | purified FLuc, Km substrates, luminescence inhibition | AID 588342;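 note: plate controls were vehicle for no effect and reference inhibitor for full effect; nearly all actives have a fitted effect of over 55% in size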
Target sequence (P08659 whole entry, looked up): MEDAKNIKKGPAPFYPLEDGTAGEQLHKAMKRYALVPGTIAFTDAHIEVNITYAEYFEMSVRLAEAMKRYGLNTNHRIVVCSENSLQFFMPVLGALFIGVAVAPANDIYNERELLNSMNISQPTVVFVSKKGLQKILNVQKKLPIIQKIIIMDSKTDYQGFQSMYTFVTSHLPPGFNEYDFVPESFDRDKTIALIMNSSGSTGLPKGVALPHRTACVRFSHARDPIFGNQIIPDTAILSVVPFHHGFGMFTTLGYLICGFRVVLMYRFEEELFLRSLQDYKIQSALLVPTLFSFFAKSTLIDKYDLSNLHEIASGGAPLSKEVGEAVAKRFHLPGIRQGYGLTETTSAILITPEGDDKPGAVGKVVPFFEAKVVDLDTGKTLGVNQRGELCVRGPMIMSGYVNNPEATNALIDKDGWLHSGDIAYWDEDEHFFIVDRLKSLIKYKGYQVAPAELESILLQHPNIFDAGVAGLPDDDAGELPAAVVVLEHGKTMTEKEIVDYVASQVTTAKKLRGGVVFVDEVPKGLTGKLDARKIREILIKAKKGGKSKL
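Purified P. pyralis luciferase (10nM final) with 10uM D-luciferin and 10uM ATP (Km levels) in 50mM Tris acetate pH 7.5, 10mM Mg acetate, 0.01% Tween-20, 0.05% BSA; qHTS 6-point titration, ~60 µM downward; luminescence read.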
Active calls of the source: *; ? = inconclusive; . = no result shown; [ ] = another dose, or the depositor's remark. Hits are enriched below; roughly 9.4% of the tested compounds scored in any of these assays. Calls come from the whole dose curve; as a rule, active = well fitted curve in the direction sought with a large enough effect; inconclusive = small, poorly fitted or top-dose-only effect, or another doubt; inactive = no such curve, though single readings can be large; an effect the other way counts as inactive or inconclusive. Potency is the fitted concentration of half-maximal effect.

SMILES	ELG1 genotoxic	ELG1 repair inh	SMN2 splice up	NPC1 promoter act	Rab9 promoter act	FLuc modulator
COCCn1c(C)cc(C(=O)COC(=O)c2ccc[nH]c2=O)c1C	?	?	-9%	?	?	3µM*
C=CCOC(=O)N[C@H](/C(C(=O)OC)=C(\C)NCc1ccccc1)c1ccc2c(c1)OCO2	.	.	4%	.	.	.
CC(CCc1ccccc1)NC(=O)C(=O)Nc1ccccc1 (centres undefined)	?	?	14µM*	3.2µM*	2.8µM*	?
C=CCN1C(=O)/C(=C\c2ccc(Cl)cc2)N=C1SCC(=O)NC1CCCCC1	5%	7%	-8%	-2%	14%	5%
CCN(CC)S(=O)(=O)c1cccc(-c2nnc(SCc3ncc(-c4ccccc4)o3)n2C)c1	-9%	21µM*	-20%	-1%	0%	1%
Cc1cnc(SCc2ccc(Cl)cc2Cl)[nH]c1=O	8%	7%	.	-1%	-3%	21µM*
Cc1cccc(NC(=O)C(c2ccccc2)N2Cc3ccccc3C2=O)c1C (centres undefined)	.	.	.	.	.	3%
Cc1ccc(N=Nc2c(N)[nH]n3c(=O)cc(C)nc23)cc1	-6%	11%	19%	2%	0%	17µM*
O=C(N/N=C/c1ccsc1)c1cc(-c2ccncc2)nc2ccccc12	5%	3%	7%	-17%	-11%	?
COc1ccc(OC)c(/C=C2\SC(=S)N(N3CCOCC3)C2=O)c1	-1%	0%	.	-1%	16%	-18%
Cc1cccc(C(=O)Nc2nnc(S(=O)(=O)N3CCOCC3)s2)c1	4%	16%	.	8%	11%	-18%
O=C(NCc1ccccc1F)C(=O)NCC(c1cccs1)S(=O)(=O)c1cccs1 (centres undefined)	.	.	.	.	.	-7%
CC(=O)Nc1cccc(-c2cc(C)c3cc4c(cc3n2)OCO4)c1	?	?	.	?	30%	8.5µM*
O=C(/C=C/c1ccc(Cl)cc1)NCc1cccs1	16%	?	4%	8%	12%	15µM*
COC(=O)c1cc(NC(=O)Cc2coc3cc(OC)ccc23)cc(C(=O)OC)c1	4%	16µM*	-16%	2%	1%	-12%
NNC(=O)c1ccc2[nH]c3c(c2c1)CCCC3	3%	-22%	-34%	-2%	-3%	?
C(=N\Nc1nc(-c2ccccc2)cs1)/c1cccs1	16µM*	?	7.9µM*	21%	?	5.4µM*
Cc1oc(-c2cccc3ccccc23)nc1CN1CCN(c2ncnc3ccccc23)CC1	-19%	15µM*	-100%	-5%	-17%	0%
CC1CCCCN1C(=O)CSc1ccc(-c2ccc(F)cc2)nn1 (centres undefined)	21%	24%	24%	17%	27%	?
CC(=O)Nc1cccc(NC(=O)Nc2ccc(C(C)=O)cc2)c1	?	?	19%	24%	11%	11µM*
COc1ccc(OC)c(Nc2cc(C)nc3ccccc23)c1	-9%	21µM*	-15%	-1%	-1%	5%
Cc1cccc(NC(=O)CSc2cn(CC(=O)N3CCCC3)c3ccccc23)c1C	.	.	.	.	.	-9%
O=C(CN1CCN(S(=O)(=O)c2ccccc2)CC1)Nc1ccc([N+](=O)[O-])cc1	-6%	21µM*	-28%	-3%	-14%	-4%
Clc1ccc(-c2noc(/C=C/c3ccccc3)n2)cc1	?	?	.	27%	24%	?
CCC(C(=O)NC1CCCC1)N(Cc1cccs1)C(=O)Cn1nnc(-c2ccc(OC)c(OC)c2)n1 (centres undefined)	1%	18µM*	9%	-1%	0%	-2%
SMILES	ELG1 genotoxic	ELG1 repair inh	SMN2 splice up	NPC1 promoter act	Rab9 promoter act	FLuc modulator
CCC(=O)N1c2nc(-c3ccco3)nn2C2(CCCCC2)[C@@H]2CCCC[C@@H]21	.	.	.	.	.	2%
CC1(C)CC(=O)C(N=Nc2cccc([N+](=O)[O-])c2)=C(O)C1	18µM*	?	.	0%	20%	11µM*
Cc1cc(Cl)ccc1OCc1cn2cccnc2n1	?	?	13µM*	3.5µM*	3.2µM*	12µM*
CCOC(=O)c1cc(-c2ccccc2)n(-c2cccc(C(=O)N(CC)c3ccccc3)c2)c1C	.	.	.	.	.	-14%
O=C(c1ccc(F)cc1)n1nc(-c2cccnc2)nc1NCc1ccccc1	.	.	13%	.	.	-3%
CC1=C(C(=O)OC2CCCC2)C(c2ccccc2Cl)CC(=O)N1 (centres undefined)	.	.	3%	.	.	-3%
COc1cccc(CNS(=O)(=O)c2cc3[nH]c(=O)c(=O)[nH]c3cc2C)c1	.	.	.	.	.	-3%
Cc1nc(N2CCN(c3ccccc3)CC2)nc2c1C(=O)CCC2	-21%	?	-13%	0%	-5%	4%
O=C(Nc1ccc(Cl)cc1Cl)C1=Cc2ccccc2OC1	2.1µM*	?	?	1.4µM*	1µM*	1.9µM*
COc1ccccc1N1CCN(S(=O)(=O)c2c(C)sc3ncn(CC(=O)N(C)c4ccc(C(C)C)cc4)c(=O)c23)CC1	.	.	-2%	.	.	0%
COc1ccc(/C=N/Nc2nccnc2Cl)c(OC)c1	?	?	27%	16%	?	11µM*
COc1ccc(/C=C/C(=O)c2ccc3c4c(cccc24)CC3)cc1OC	-4%	?	.	-12%	-23%	-24%
COc1ccc(/C=N\NC(=O)c2nn(C)cc2Cl)cc1CN1CCOCC1	2%	-1%	-4%	1%	0%	-10%
Clc1ccc(Cn2nc(-c3ccccc3)nc2-c2ccccc2)cc1	11%	?	?	22%	23%	15µM*
CCCc1cc(=O)[nH]c(Nc2cc(Cl)cc(Cl)c2)n1	.	.	-5%	.	.	-3%
Cn1nnnc1Sc1ncnc2scc(-c3cccc(Br)c3)c12	-5%	13µM*	.	.	.	.
COc1ccc(NC(=O)c2ccc(NC(=O)CSc3nccc(=O)[nH]3)cc2)cc1	8%	?	.	17%	3%	15µM*
COc1cc(SC)ccc1C(=O)NC(C)C	4%	23%	-2%	-3%	-4%	-4%
Cc1cccc2c1OCC/C2=N\NC(=O)COc1ccccc1Cl	?	?	22%	2.2µM*	3.2µM*	3.8µM*

Screening data from PubChem BioAssay.
